m5-HT2A agonist: agonists of mouse serotonin 5-HT2A receptor (HTR2A) | P35363 | CHO-K1 mHTR2A beta-arrestin complementation, luminescence; percent of 30 µM serotonin response | activation, % at 7.6 µM | 360,000 tested, 0.66% active;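 active = activation above a run cutoff, the mean activation of all tested compounds plus 3 SD, cut at about 14% in these data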;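 also: 0% = plate median of compound wells and 100% = 30 µM serotonin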
ABHD5-PLIN5 inh: ABHD5-PLIN5 protein interaction inhibition. 360,000 tested, 0.78% active. Split G. princeps luciferase complementation, luminescence, 4 h. AID 602281. Q00G26+Q8WTS1. inhibition, % at 4 µM;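 active = inhibition above the mean inhibition across every tested compound plus 3 SD, cut at about 22% in these data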;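 also: 0% = DMSO only wells and the 100% control is not disclosed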
TLR9-MyD88 inh: blocks human TLR9 binding to MyD88 | CHO BLA complementation TLR9-MyD88, CCF4 FRET ratio | 340,000 tested, 0.21% active | Q9NR96+Q99836 | inhibition, % at 4.98 µM;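 active = inhibition above the mean over all tested compounds plus 3 SD, cut at about 21% in these data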;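 also: 0% = DMSO only wells and 100% = clavulanate BLA inhibitor control wells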
NOD2-RIPK2 inh: blocks binding of human NOD2 to RIPK2; O43353; CHO BLA complementation NOD2-RIPK2, CCF4 ratio; 360,000 tested, 0.38% active; AID 624267; inhibition, % at 4.98 µM; in the data active = inhibition above about 21%;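 also: 0% = vehicle only and 100% = reference blocker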
Target sequence (O43353 whole entry, looked up): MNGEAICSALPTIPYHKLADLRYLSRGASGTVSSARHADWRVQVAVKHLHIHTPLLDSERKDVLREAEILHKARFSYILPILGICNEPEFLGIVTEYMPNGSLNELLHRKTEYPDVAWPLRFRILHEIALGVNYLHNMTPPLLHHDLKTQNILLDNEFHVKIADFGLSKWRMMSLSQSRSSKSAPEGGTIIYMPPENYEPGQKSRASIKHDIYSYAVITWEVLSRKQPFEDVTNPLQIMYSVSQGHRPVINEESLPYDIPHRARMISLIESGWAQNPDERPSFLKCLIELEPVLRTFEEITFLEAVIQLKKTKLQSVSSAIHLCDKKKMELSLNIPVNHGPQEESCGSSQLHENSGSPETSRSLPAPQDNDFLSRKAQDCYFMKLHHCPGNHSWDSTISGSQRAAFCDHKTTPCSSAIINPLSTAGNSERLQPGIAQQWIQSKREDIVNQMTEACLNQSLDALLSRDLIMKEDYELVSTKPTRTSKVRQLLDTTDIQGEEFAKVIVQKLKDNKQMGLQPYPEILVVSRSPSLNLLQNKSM
CRFR2-BP antag: CRF-BP/CRF-R2 complex antagonism; inhibition, % at 11.8 µM; HEK293 CRF-R2/CRF-BP, CRF-induced calcium fluorescence; 350,000 tested, 0.59% active;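 active = inhibition of the ligand-induced calcium signal above about 50% at the single tested concentration, limit read from the data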
TLR4 MyD88 comp: inhibitors of human TLR4-MyD88 binding. HeLa CL3-4 TLR4/MyD88 BLA complementation, FRET ratio. 200,000 tested, 0.18% active. inhibition, % at 8.4 µM. AID 861. O00206+Q99836; in the data active = inhibition above about 25%;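 also: 0% = vehicle and 100% = reference inhibitor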
ABHD5-PLIN5 conf: confirmation of human ABHD5-PLIN5 interaction inhibitors; 2,200 tested, 67% active; biochemical ABHD5-PLIN5 interaction, luminescence; inhibition, % at 4 µM; shares compounds with ABHD5-PLIN5 inh; in the data active = inhibition above about 23%;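 also: 0% = DMSO vehicle wells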
HNF4 counter: counter-screen for ABHD5-PLIN5 inhibitors: HNF4 split-luciferase. shares compounds with ABHD5-PLIN5 inh. HNF4 dimerization, luminescence, biochemical. inhibition, % at 4 µM. 2,200 tested, 77% active. AID 651674;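 active = mean inhibition across replicate wells exceeding the computed hit threshold, cut at about 13% in these data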;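 also: light from luciferase halves that rejoin when HNF4 fusion proteins dimerize; 0% = DMSO only wells and the 100% control is not given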
* marks the source's active call; other numbers are inactive results. Rows were chosen to be rich in hits. Some 2.4% of all compounds tested hit in one or more screens of this group.

Cc1cc(OCC(=O)Nc2c(C(C)C)cccc2C(C)C)no1 was read as m5-HT2A agonist -3, ABHD5-PLIN5 inh -4, TLR9-MyD88 inh 9, NOD2-RIPK2 inh 2 and CRFR2-BP antag 9.
CC1OC(CC(=O)O)CC2=C1C(=O)c1c(O)cccc1C2=O (stereo not given) was read as m5-HT2A agonist -12, ABHD5-PLIN5 inh 99*, TLR9-MyD88 inh 0, NOD2-RIPK2 inh 78*, CRFR2-BP antag -62, ABHD5-PLIN5 conf 4 and HNF4 counter 5.
For O=c1c2c3nc4ccccc4nc3n(Cc3ccccc3)c2ncn1Cc1ccco1 the results were m5-HT2A agonist -3, ABHD5-PLIN5 inh 44*, TLR9-MyD88 inh 7, NOD2-RIPK2 inh -8, CRFR2-BP antag -58, TLR4 MyD88 comp 8, ABHD5-PLIN5 conf 96* and HNF4 counter 95*.
`CCCCc1c(-c2ccc(F)cc2)ncn1CCc1ccccc1OC` gave m5-HT2A agonist -7, ABHD5-PLIN5 inh -10 and NOD2-RIPK2 inh -2.
For Cc1cccc2c1NC(=O)/C2=C\C(=O)c1cccs1 the results were m5-HT2A agonist -5, ABHD5-PLIN5 inh 53*, TLR9-MyD88 inh -2, NOD2-RIPK2 inh 7, CRFR2-BP antag -31, TLR4 MyD88 comp 7, ABHD5-PLIN5 conf 78* and HNF4 counter 85*.
For Fc1ccccc1N1CCN(Cc2nc(-c3ccccc3)no2)CC1 the results were m5-HT2A agonist -1, ABHD5-PLIN5 inh 1, TLR9-MyD88 inh 3, NOD2-RIPK2 inh 1, CRFR2-BP antag 0 and TLR4 MyD88 comp -9.
For O=C1Nc2cnc(Cl)nc2Nc2ccccc21 the results were m5-HT2A agonist 2, ABHD5-PLIN5 inh -8 and NOD2-RIPK2 inh -2.
`Cc1ccc2nc(C(C)(C)C)c(Cc3ccsc3)n2c1` gave m5-HT2A agonist -6, ABHD5-PLIN5 inh 40*, NOD2-RIPK2 inh 0, ABHD5-PLIN5 conf 55* and HNF4 counter 48*.
For Cc1ccc(-c2csc(NC(=O)Cc3ccc(F)cc3)n2)o1 the results were m5-HT2A agonist -2, ABHD5-PLIN5 inh 30*, TLR9-MyD88 inh 2, NOD2-RIPK2 inh -5, CRFR2-BP antag -5, TLR4 MyD88 comp -6, ABHD5-PLIN5 conf 60* and HNF4 counter 94*.
Cc1ccc(Cc2c(-c3ccco3)nc3ccc(C)cn23)cc1 was read as m5-HT2A agonist 0, ABHD5-PLIN5 inh 37*, NOD2-RIPK2 inh 8, ABHD5-PLIN5 conf 14 and HNF4 counter 34*.
`COc1ccccc1-c1ncn(Cc2cccc(-c3ccccc3)c2)c1-c1ccco1` gave m5-HT2A agonist -9, ABHD5-PLIN5 inh 25*, NOD2-RIPK2 inh 8, ABHD5-PLIN5 conf 22* and HNF4 counter 37*.
`O=C(CC(Nc1ccc(Cl)cc1Cl)C(=O)O)c1ccccc1` (stereo not given) gave m5-HT2A agonist 0, ABHD5-PLIN5 inh 78*, TLR9-MyD88 inh 2, NOD2-RIPK2 inh -4, CRFR2-BP antag 7, ABHD5-PLIN5 conf 16 and HNF4 counter 80*.
`COc1cc(/C=C2\CC/C(=C\c3cc(OC)c(O)c(OC)c3)C2=O)cc(OC)c1O` gave m5-HT2A agonist 3, ABHD5-PLIN5 inh 32*, TLR9-MyD88 inh -9, NOD2-RIPK2 inh 3, CRFR2-BP antag -15, TLR4 MyD88 comp 8, ABHD5-PLIN5 conf 39* and HNF4 counter 39*.
Screening COc1cccc(-c2sc3ccc(OC)cc3c2-c2ccc(OCCN3CCCC3)cc2)c1 returned m5-HT2A agonist -5, ABHD5-PLIN5 inh 22, TLR9-MyD88 inh -1, NOD2-RIPK2 inh 9 and CRFR2-BP antag 17.
For Brc1cccc(-c2nc3c4ccccc4ccn3c2Cc2ccccc2)c1 the results were m5-HT2A agonist -4, ABHD5-PLIN5 inh -9 and NOD2-RIPK2 inh -8.
For CN1C2C=CC(=O)C1C1C(=O)N(c3ccccc3)C(=O)C12 (stereo not given) the results were m5-HT2A agonist 1, ABHD5-PLIN5 inh 44*, NOD2-RIPK2 inh 7, ABHD5-PLIN5 conf 42* and HNF4 counter 44*.
`O=S(=O)(c1ccc2nc(-c3ccco3)c(-c3ccco3)nc2c1)N1CCOCC1` gave m5-HT2A agonist 4, ABHD5-PLIN5 inh 26*, TLR9-MyD88 inh 4, NOD2-RIPK2 inh -14, CRFR2-BP antag 4, TLR4 MyD88 comp -5, ABHD5-PLIN5 conf 78* and HNF4 counter 62*.
For COc1ccc(CNC(=O)C2CCN(S(=O)(=O)c3ccc4c(c3)NC(=O)C(C)S4)CC2)cc1 (stereo not given) the results were m5-HT2A agonist -5, ABHD5-PLIN5 inh 2, TLR9-MyD88 inh -5, NOD2-RIPK2 inh -16 and CRFR2-BP antag -4.
Screening CSc1cccc(N=C2C(=O)Nc3ccccc32)c1 returned m5-HT2A agonist 1, ABHD5-PLIN5 inh -3, TLR9-MyD88 inh 6, NOD2-RIPK2 inh 5 and CRFR2-BP antag -11.
`O=C1/C(=C/c2ccncc2)CCC/C1=C\c1ccncc1` gave m5-HT2A agonist 1, ABHD5-PLIN5 inh 99*, TLR9-MyD88 inh -3, NOD2-RIPK2 inh 21, CRFR2-BP antag -2, TLR4 MyD88 comp 17, ABHD5-PLIN5 conf 104* and HNF4 counter 109*.
Screening O=C(/C=C/c1ccc(NC(=O)c2ccccc2-c2ccccc2C(=O)O)cc1)c1ccccc1 returned m5-HT2A agonist -2, ABHD5-PLIN5 inh 24*, TLR9-MyD88 inh 16, NOD2-RIPK2 inh 5, CRFR2-BP antag -10, ABHD5-PLIN5 conf 60* and HNF4 counter 34*.
Screening CCN(CC)CCOC(=O)CCc1cccc2ccccc12 returned m5-HT2A agonist 0, ABHD5-PLIN5 inh -1, TLR9-MyD88 inh -9, NOD2-RIPK2 inh -14, CRFR2-BP antag -14 and TLR4 MyD88 comp 10.
Screening CN1CCS/C1=C/C=C1/SC(=S)N(Cc2ccccc2)C1=O returned m5-HT2A agonist -5, ABHD5-PLIN5 inh 25*, TLR9-MyD88 inh 6, NOD2-RIPK2 inh -6, CRFR2-BP antag -78, TLR4 MyD88 comp 12, ABHD5-PLIN5 conf 22* and HNF4 counter 18*.
For CN(C)c1ccc(-c2ccnc3c2CC(C)(C(=O)NCCc2ccccc2)O3)cc1 (stereo not given) the results were m5-HT2A agonist 0, ABHD5-PLIN5 inh -6 and NOD2-RIPK2 inh -2.
Screening COCCn1c(=O)[nH]c(=O)c2c1nc(-c1ccc(-c3ccc(Cl)cc3[N+](=O)[O-])o1)n2Cc1ccccc1 returned m5-HT2A agonist -5, ABHD5-PLIN5 inh -5, TLR9-MyD88 inh -5, NOD2-RIPK2 inh 1, CRFR2-BP antag 11 and TLR4 MyD88 comp -8.
